Hit rate of the full screen: of about 340,000 compounds, about 3,300 (0.97%) were called active.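 Rule for the calls: active = inhibition above the mean over all tested compounds plus 3 SD (cut at about 30% in these data); inactive = the rest.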 The full list was thinned out, with actives kept by preference.

This test has as its target Platelet-activating factor acetylhydrolase 2, cytoplasmic (Homo sapiens) (UniProt Q99487). The test can be described thus: PAFAH2 enzyme inhibitors, primary screen, biochemical, fluorescence polarization, human (AID 492956).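 Note: inhibitors block probe labeling of enzyme so polarization drops; 0% = enzyme with DMSO and 100% = wells lacking PAFAH2 protein.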 The following applies: recombinant PAFAH2, FP-rhodamine activity probe, at 3.39 µM, hits give high values. A general note: Polarisation of emitted light reports the rotation of a fluorescent probe.
As to `COc1ccc(F)cc1C(=O)COC(=O)c1n[nH]c(=O)c2ccccc12`, the inhibition (in general, the change of the read-out against control, counted positive when it falls) was 0.13% (inactive).
Then `Cc1ccc(-n2ncc3c(=O)n(-c4ccc(C)c(C)c4)c(-c4ccco4)nc32)cc1`, with -1.39% (inactive); and `O=C(CCN1CCN(C/C=C/c2ccccc2)CC1)Nc1cccc(F)c1`, with -0.13% (inactive).
On to `COc1cccc2c1C(=O)c1c(O)c3c(c(O)c1C2=O)CC(O)(C(C)=NNC(=O)c1ccc(Cl)c(Cl)c1)CC3OC1CC(N)C(O)C(C)O1` (centres undefined), for which the inhibition is 49.5% (active).
To `CCOc1ncccc1C(=O)OCC(=O)NC1CC1` belongs 15.7% (inactive); to `O=C(C1CCN(Cc2ccc(Cl)cc2)CC1)N1CCN(Cc2ccc3c(c2)OCO3)CC1`, 2.96% (inactive); to `O=C(COC(=O)c1c2c(nc3ccccc13)CCCC2)c1ccc(Br)s1`, -8.93% (inactive).
To `Oc1c(Cl)cc(Cl)c(Cl)c1Cc1c(O)c(Cl)cc(Cl)c1Cl` belongs 49.4% (active).
Then `CCOc1ccccc1NC(=O)C1CCCN(C(=O)Nc2ccccc2)C1` (centres undefined), with 8.64% (inactive).
As for `CC(C)(C)c1csc(NC2=NS(=O)(=O)c3ccccc32)n1`, the inhibition is 36.9% (active).
To `COc1ccc(NC(=O)COC(=O)c2n[nH]c3ccccc23)c(OC)c1` belongs 7.22% (inactive).
Then `COc1ccccc1-c1cnn2c(N3CCOCC3)cc(C)nc12`, with -3.57% (inactive); and `O=C(CNCCO)NC12CC3CC(CC(C3)C1)C2`, with 0.19% (inactive); and `CCOC(=O)c1ccc(NC(=O)CNC(=O)c2ccco2)cc1`, with 1.1% (inactive).
Then `CCn1ncc(Br)c1C(=O)Nc1cc(C)ccc1F`, with 4.13% (inactive); and `COc1cc(OC)cc(C(=O)NC(=S)N2CCN(c3ccc(C(F)(F)F)cc3[N+](=O)[O-])CC2)c1`, with 7.31% (inactive).
Consider `COc1ccc(N(Cc2cc3ccc(C)cc3[nH]c2=O)S(=O)(=O)c2ccccc2)cc1`, for which the inhibition was 1.35% (inactive).
To `COc1ccc(CCNC(=O)COC(=O)C2CCCCC2)cc1` belongs 7.99% (inactive); to `Cc1ccc(S(=O)(=O)N(Cc2cc3ccccc3[nH]c2=O)CC2CCCO2)cc1` (centres undefined), 4.81% (inactive); to `O=C(COC(=O)C12CC3CC(CC(O)(C3)C1)C2)NC12CC3CC(CC(C3)C1)C2`, 75.8% (active).
To `Cc1ccc2c(c1)C1CN(C)CCC1N2S(=O)(=O)c1cccc(F)c1` (centres undefined) belongs 4.06% (inactive); to `CC1=NC2(CCCc3c2no[n+]3[O-])N(O)C1(C)C` (centres undefined), -4.68% (inactive).
Then `Cc1cc(C(=O)OCC(=O)c2c(N)n(C)c(=O)n(C)c2=O)c(C)o1`, with 10.2% (inactive).
Regarding `O=C(OCc1cn(-c2ccc(Cl)c(Cl)c2)nn1)c1ccccc1Cl`, the inhibition was 44.2% (active).
To `CCOc1ccccc1NS(=O)(=O)c1cc2c3c(c1)C(C)C(=O)N3CCC2` (centres undefined) belongs 6.38% (inactive); to `CCC1(C)N(O)C(C)(C)C(c2ccc(OC)cc2)=[N+]1[O-]` (centres undefined), 2.06% (inactive).
To `Cc1cc(C(=O)NNC(=O)c2ccccc2O)c(C)o1` belongs 31.3% (active); to `COc1ccc(-n2c(C)nn(CC3CC3)c2=O)cc1`, 0.47% (inactive); to `Cc1cc(C(=O)NCCc2ccc(Cl)cc2)c(C)o1`, 4.91% (inactive).
Then `O=C(NNC(=O)c1cc(S(=O)(=O)N2CCCCC2)ccc1Cl)c1ccccc1O`, with 8.97% (inactive); and `O=C(c1ccc(=O)[nH]c1)N(Cc1ccco1)C1(C(=O)NC2CCCCC2)CCCCC1`, with -0.52% (inactive); and `O=C(COC(=O)/C=C/c1ccc(S(=O)(=O)N2CCCCCC2)cc1)NCc1ccccc1Cl`, with 33.9% (active).
As to `COc1ccc(/C=C/C(=O)OCC(=O)NCc2cccs2)cc1OC`, the inhibition was 49.4% (active).
Then `O=C(COC(=O)c1cccnc1Cl)NC(=O)NC1CCCCC1`, with 0.86% (inactive).
Then `CCCCN1C(=O)CCC(C(=O)O)C1c1ccc(OC)cc1` (centres undefined), with -2.61% (inactive); and `COc1ccc(NC(=O)CS(=O)(=O)c2ccccc2)cc1`, with -6.64% (inactive); and `CC1=C(C)CC(C(=O)NNC(=O)c2ccccc2O)C(C(=O)O)C1` (centres undefined), with -2.13% (inactive).
Then `COc1ccc(C(=O)COC(=O)c2ccc([N+](=O)[O-])s2)cc1OC`, with 18.3% (inactive).
In the case of `COc1ccc(CCNC(=O)CN(C)S(=O)(=O)c2ccc3nc(C)sc3c2)cc1OC`, the inhibition is -0.36% (inactive).
To `CCOc1ccc(/C=C/C(=O)N(CC)CC(=O)NCc2cccs2)cc1OC` belongs 5.35% (inactive).
Then `COc1ccc(C(=O)O/N=C(\N)Cc2ccc(Cl)cc2Cl)cc1OC`, with 85.3% (active); and `COc1cc(C(=O)OCC(=O)NC(C)CCc2ccccc2)cc(OC)c1OC` (centres undefined), with 5.21% (inactive); and `CCOc1ccc(S(=O)(=O)N2CCCCC2)cc1NC(=O)CN1CCCC1c1cccs1` (centres undefined), with -0.88% (inactive).
To `COC(=O)c1cc(OCC(=O)NC2CCCc3ccccc32)cc(C(=O)OC)c1` (centres undefined) belongs 0.45% (inactive); to `O=C(COC(=O)c1cccs1)Nc1ccccc1Cl`, 73.2% (active).
In the case of `O=C(Nc1cc(S(=O)(=O)Nc2ccc(Cl)cc2)ccc1O)c1ccc(F)cc1F`, the inhibition was 61.9% (active).
Then `O=C(O)CSc1nccc2ccccc12`, with 2.03% (inactive); and `O=C(OCC(=O)c1cccs1)C1=COCCO1`, with 17.6% (inactive).
Then `COc1cc(NC(=O)COC(=O)c2cnc(C)cn2)c(C)cc1[N+](=O)[O-]`, with 4% (inactive); and `CCOc1ccc(NC(=O)C2CCN(C(=O)N3CCOc4ccccc43)CC2)cc1`, with -3.71% (inactive); and `CC(OC(=O)CNC(=O)c1ccco1)C(=O)Nc1ccc(Cl)cn1` (centres undefined), with -0.78% (inactive).
For `CC(=O)Nc1ccc(NC(=O)COC(=O)C2CCC(C(C)(C)C)CC2)cc1` (centres undefined), the inhibition was 2.02% (inactive).
Then `COc1ccccc1CNC(=O)COc1ccc(C)nc1[N+](=O)[O-]`, with 4.79% (inactive); and `CC1CC(C)CN(c2ccc(S(=O)(=O)N3CCOCC3)cc2)C1` (centres undefined), with 13.7% (inactive); and `Cc1ccc(Nc2c(F)c(F)c(F)c(F)c2C(=O)O)c(C)c1`, with 4.36% (inactive).
Then `O=C(Nc1ccc(-c2cscn2)cc1)C1CCCN(Cc2ccc(CO)o2)C1` (centres undefined), with -10.4% (inactive); and `O=C(O)c1ccc(NS(=O)(=O)c2ccc3c(c2)C(=O)c2cc(S(=O)(=O)Nc4ccc(C(=O)O)cc4)ccc2-3)cc1`, with 4.82% (inactive); and `Cc1ccc(/C=C/C(=O)OCC(=O)NCc2ccc(Cl)cc2)o1`, with 53% (active).
Then `Nc1ccc(C(=O)OCC(=O)NC2CCCc3ccccc32)cc1[N+](=O)[O-]` (centres undefined), with 56.6% (active).
